Measurements reported in PubChem BioAssay (NCATS).
Records with an inconclusive call do not appear. Activity calls are given as the source filed them. Calls follow the shape of the dose curve; as a rule, active = well fitted inhibition curve with a large enough effect; inconclusive = small, poorly fitted or top-dose-only effect; inactive = flat fitted curve, though single readings scatter.

tested on: NIH3T3; assay: Cytotoxic Profiling of Annotated Libraries Using Quantitative High-Throughput Screening (AID 1296008); conditions: Five cell lines viability, CellTiter-Glo ATP luminescence, 48-72 h; max response: hits give low values; also: nearly all actives have a fitted effect of over 60% in size
How it was run: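 Cytotoxicity was measured as CellTiter-Glo ATP luminescence, read after 10 min at room temperature. Compound treatment of the cells lasted 48 or 72 hr at 37 degrees Celsius in a qHTS format.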
% is scaled to controls: 0 for no effect and ±100 for the full control effect; potency is read from the fitted curve at half-maximal effect.

Structure (SMILES) | max response | Potency
COC(=O)C1=COC(O[C@@H]2O[C@H](CO)[C@@H](O)[C@H](O)[C@H]2O)[C@H]2[C@@H]1[C@H](OC(=O)CCc1ccc(O)cc1)C[C@]2(C)O (stereo partly drawn) | 2.76% (inactive) | –
C[C@H](NC(c1cccc(C[P+](=O)O)c1)[C@H](C)O)c1ccc(Cl)c(Cl)c1 (stereo partly drawn) | 3.54% (inactive) | –
C=C1CN(Cc2ccc(C(=O)Nc3ccccc3N)cc2)C(=O)c2ccccc21 | – | 3.66 µM (active)
C/C=C1\[C@H](O[C@@H]2O[C@H](CO)[C@@H](O)[C@H](O)[C@H]2O)OC=C(C(=O)OC)[C@H]1CC(=O)OC[C@H]1O[C@@H](OCCc2ccc(O)cc2)[C@H](O)[C@@H](O)[C@@H]1O | -11.8% (inactive) | –
CO[C@H]1O[C@@H]2O[C@]3(C)CC[C@H]4[C@H](C)CC[C@@H]([C@H]1C)[C@@]24OO3 | 4.96% (inactive) | –
C=CC1(C)C=C2CCC3C(C)(C)C(O[C@@H]4O[C@@H](CO)[C@H](O)[C@H]4O)CCC3(C)C2CC1O[C@@H]1O[C@H](C)[C@H](O)[C@H](O)[C@H]1O (stereo partly drawn) | -6.13% (inactive) | –
C#CCN(Cc1cc2c(=O)n(C)c(CN3CCN(C)CC3)nc2cc1Cl)c1ccc(C(=O)NCc2cccnc2)cc1 | -114% (inactive) | –
C=C[C@H]1CN2CC[C@H]1C[C@@H]2C(O)c1ccnc2ccc(OC)cc12 (stereo partly drawn) | 3.58% (inactive) | –
C[C@@H]1O[C@@H](O[C@H]2[C@H](O)[C@@H](O[C@@H]3O[C@H](CO)[C@@H](O)[C@H](O[C@@H]4O[C@H](CO)[C@@H](O)[C@H](O)[C@H]4O)[C@H]3O)[C@H](O[C@H]3CC[C@@]4(C)C(=CC[C@@H]5C4CC[C@@]4(C)C5C[C@@H]5OC6(CC[C@@](C)(CO[C@@H]7O[C@H](CO)[C@@H](O)[C@H](O)[C@H]7O)O6)[C@@H](C)[C@@H]54)C3)O[C@@H]2CO)[C@H](O)[C@H](O)[C@H]1OC1OC(CO)C(O)C(O)C1O (stereo partly drawn) | -4.4% (inactive) | –
CC(/C=C/C1=CC2=CC(=O)C(C)(O)C(O)C2=CO1)=C\C(C)CCO (stereo not drawn) | 0.418% (inactive) | –
O=C(OC[C@H]1O[C@H](O[C@]2(CO)O[C@H](CO)[C@@H](O)[C@@H]2O)[C@H](O)[C@@H](O)[C@@H]1O)c1ccccc1 | 4.12% (inactive) | –
C=C1C(=O)O[C@H]2[C@H]1CC/C(C)=C/CC[C@@]1(C)O[C@@H]21 | 0.479% (inactive) | –
C[C@@]12C[C@]3(O)O[C@H](O1)[C@]1(COC(=O)c4ccccc4)[C@H]3C[C@@]12O[C@@H]1O[C@H](CO)[C@@H](O)[C@H](O)[C@H]1O | 3.01% (inactive) | –
C=C1CCC2C(C(C)(C)O)CCC2(C)CC(O)C(=C)CCC1O (stereo not drawn) | -9.68% (inactive) | –
CCC[C@@H]1O[C@@H]2C[C@H]3[C@@H]4CCC5=CC(=O)C=C[C@]5(C)[C@H]4[C@@H](O)C[C@]3(C)[C@]2(C(=O)CO)O1 | -20.8% (inactive) | –
CC1(C)CCCC2(C)C1CC=C1C(=O)OC(O)C12O (stereo not drawn) | 0.868% (inactive) | –
C/C=C/C=C/C(=O)N1CC[C@]23c4ccccc4N[C@H]4N(C)c5cccc6c5[C@@]42CCN([C@H]6C2OC2(C)C)[C@H]13 (stereo partly drawn) | 3.9% (inactive) | –
CCN(CC)Cc1ccc(C(=O)N(CCc2ccccc2OC)[C@@H]2CCNC2)cc1 | – | 2.52 µM (active)
O=C(O)CC1CCC(c2ccc(-c3ccc4nc(C(=O)NCc5ccc(OC(F)(F)F)cc5)cn4c3)cc2)CC1 (stereo not drawn) | -0.598% (inactive) | –
COc1cc(N)c(Cl)cc1C(=O)NC[C@@H]1CCN2CCC[C@@H]12 | -6% (inactive) | –
CCc1c(-c2ccccc2)c(-c2ccccc2)nn1-c1ccccc1-c1cccc(OCC(=O)O)c1 | 0.468% (inactive) | –
CC1=CC(=O)CC2C1(O)CCC(C)C21CC(c2ccoc2)OC1=O (stereo not drawn) | -0.573% (inactive) | –
C/C=C(/COC(=O)/C(C)=C/C)C(=O)OC(CC)c1ccc(OC)c(OC)c1 (stereo not drawn) | 1.56% (inactive) | –
CC(=O)O[C@@H]1CC(C)=C2[C@H]1[C@H](C)CC[C@H]2/C=C(\C)C(=O)O | -9.33% (inactive) | –
NC(=O)c1cnc(NCCc2ccc(O)c(Cl)c2)nc1NCc1ccccc1 | – | 5.17 µM (active)
CC1=CC(=O)[C@H]2C(C)(C)CCC[C@]2(C)[C@@]1(O)CO | 3.55% (inactive) | –
COC(=O)c1cc(OC)c(O[C@@H]2O[C@@H](C)[C@H](O)[C@@H](O)[C@H]2O)c(OC)c1 | 2.7% (inactive) | –
Cn1c2ccc(F)cc2c2c(C(=O)N3CCCC3)cn(-c3ccccc3)c(=O)c21 | -3.48% (inactive) | –
